# Data reported in PubChem BioAssay (Tox21).
# Results filed as inconclusive are left out. Active and inactive are the calls of the source. The call rests on the fitted dose curve; in most records, active means well fitted activation curve with a large enough effect in the repeat runs; inconclusive means weak or mixed curves; inactive means flat fitted curve, though single readings scatter.
# Assay: A CellTox Green Cytotoxicity Assay to monitor cytotoxicity in HepG2 cells - 40 hour (AID 1224879); further: nearly all actives have a fitted effect of over 40% in size
# Conditions: CellTox Green fluorescence; series mostly up to 76.8 µM; cytotoxicity increase: at the top concentration
# Procedure, shortened: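 HepG2 cells were seeded together with the CellTox Green dye at 600 cells/well, left 5 h at 37 C/5% CO2, then given compounds in DMSO. Fluorescence from dye bound to dead-cell DNA was read repeatedly over 40 h of treatment at 37 C.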
# On the % scale 0 is the no-effect control and ±100 the full control effect; potency means the concentration at half of the fitted maximal effect.
Structure (SMILES),cytotoxicity increase,Potency
CCOC(=O)[C@]1(c2ccccc2)Oc2ccccc2[C@@H]1N,-2.04% (inactive),
CCC(Cl)CCl (stereo not given),-0.36% (inactive),
Cc1ccccc1C(=O)Nc1cccc(OC(C)C)c1,6.02% (inactive),
O=C(O)C(F)(F)C(F)(F)C(F)(F)C(F)(F)C(F)(F)C(F)(F)C(F)(F)C(F)(F)C(F)(F)F,2.73% (inactive),
CCBr,-10.1% (inactive),
CCOP(=O)(OCC)SCCSCC,-1% (inactive),
Nc1nc(=S)[nH][nH]1,-7.91% (inactive),
c1ccc(CN2CCNCC2)cc1,-1.95% [at 200 µM] (inactive),
CC(C)(Cl)[N+](=O)[O-],8.03% (inactive),
CC(=O)c1cc2c(cc1C)C(C)(C)C(C)CC2(C)C (stereo not given),,38.9 µM (active)
CCOP(=O)(OCC)Oc1ccc([N+](=O)[O-])cc1,,inactive
COC(=O)C(Cl)C(=O)OC,6.75% [at 35.3 µM] (inactive),
O=C(NC(=O)c1c(F)cccc1F)Nc1ccc(OC(F)(F)C(F)OC(F)(F)F)c(Cl)c1 (stereo not given),-15.5% [at 35.3 µM] (inactive),
CCCCC(CC)COP(=O)(Oc1ccccc1)Oc1ccccc1 (stereo not given),15% (inactive),
CCOP(O)OCC,-19.2% (inactive),
Nc1ccc([N+](=O)[O-])cc1[N+](=O)[O-],-0.872% (inactive),
NCC(CC(=O)O)c1ccc(Cl)cc1 (stereo not given),-9.33% [at 0.29 µM] (inactive),
BrCC(Br)C1CCC(Br)C(Br)C1 (stereo not given),-1.82% (inactive),
N#C/C(N)=C(/N)C#N,1.77% (inactive),
BrCCCCBr,-9.2% (inactive),
Cn1sc(Cl)cc1=O,5.52% (inactive),
C=CCN1CC[C@]23c4c5ccc(O)c4O[C@H]2C(=O)CC[C@@]3(O)[C@H]1C5,6.11% [at 35.3 µM] (inactive),
COC(C)(C)CCC[C@H](C)C/C=C/C(C)=C/C(=O)OC(C)C,10.3% (inactive),
CC(C)(OO)c1ccccc1,-2.57% (inactive),
O=C(NCc1cccnc1)Nc1ccc([N+](=O)[O-])cc1,-1.76% (inactive),
